Data on 70 compounds can be found in the antibiotic and cytotoxicity screens of Wong et al. (2023).

Each structure is given as a SMILES string. Screen size: about 39,000 compounds; about 3,300 (8.5%) were called active. Many of the other results were omitted from the sample, so actives are more common in it than they were.

This experiment deals with HepG2. Briefly: cytotoxicity call (relative viability < 0.9). The following applies: 10 µM.
For the compound `C[C@@H]1CN([C@@H](C)CO)C(=O)c2c(c3ccccc3n2C)-c2ccccc2CO[C@H]1CN(C)C(=O)Nc1cccc(Cl)c1Cl`, the cytotoxicity call is “inactive”. As for `CC(C)NC(=O)Nc1ccc2c(c1)C(=O)N([C@H](C)CO)C[C@H](C)[C@H](CN(C)C(=O)Nc1cccc3ccccc13)OCCCC[C@H](C)O2`, the cytotoxicity call was “active”. The result for `COc1ccc(S(=O)(=O)Nc2ccc3c(c2)CC(=O)N([C@H](C)CO)C[C@@H](C)[C@@H](CN(C)C(=O)Nc2c(C)noc2C)O3)cc1` reads “inactive”. Turning to `C[C@H](CO)N1C[C@H](C)[C@H](CN(C)Cc2ccc(C(F)(F)F)cc2)Oc2ccc(NC(=O)CCCCCC(=O)Nc3ccccc3N)cc2C1=O`, the cytotoxicity call was “inactive”. To `C[C@@H]1CN([C@@H](C)CO)C(=O)c2cc(N(C)C)ccc2O[C@@H](C)CCCCO[C@H]1CN(C)Cc1ccc(C(F)(F)F)cc1` belongs “inactive”; to `Cc1noc(C)c1S(=O)(=O)Nc1ccc2c(c1)C(=O)N([C@H](C)CO)C[C@H](C)[C@H](CN(C)C(=O)Nc1cccc3ccccc13)OCCCC[C@@H](C)O2`, “inactive”. The result for `Cc1ccc(N2C(=O)C(=O)NC2=S)cc1` reads “inactive”; that for `Cc1noc(C)c1NC(=O)N(C)C[C@@H]1OCCCC[C@H](C)Oc2ccc(NC(=O)c3ccccc3)cc2C(=O)N([C@@H](C)CO)C[C@H]1C`, “inactive”; that for `C[C@H](CO)N1C[C@H](C)[C@@H](CN(C)Cc2ccc(C(F)(F)F)cc2)Oc2ccc(NC(=O)CCC(F)(F)F)cc2CC1=O`, “inactive”. To `C[C@H](CO)N1C[C@H](C)[C@@H](CN(C)C(=O)Cc2ccccn2)Oc2ncc(C#CC3CCCCC3)cc2C1=O` belongs “inactive”. In the case of `C[C@H]1CN([C@@H](C)CO)C(=O)c2cc(NC(=O)Nc3cccc4ccccc34)ccc2O[C@@H]1CN(C)Cc1ccc(-c2ccccc2)cc1`, the cytotoxicity call was “active”. To `C[C@@H]1CCCCO[C@H](CN(C)Cc2ccncc2)[C@H](C)CN([C@@H](C)CO)C(=O)c2cc(NC(=O)Nc3ccc(C(F)(F)F)cc3)ccc2O1` belongs “active”; to `C[C@H]1CN([C@@H](C)CO)C(=O)Cc2cc(NC(=O)Nc3ccc(F)cc3)ccc2O[C@@H]1CN(C)Cc1ccc(-c2ccccc2)cc1`, “active”. The result for `C[C@@H]1CN([C@@H](C)CO)C(=O)c2cc(NC(=O)Cc3ccccc3)ccc2O[C@H]1CN(C)Cc1ccc(-c2ccccc2)cc1` reads “active”. To `C[C@H]1CN([C@@H](C)CO)C(=O)Cc2cc(NS(=O)(=O)c3ccc(F)cc3)ccc2O[C@H]1CN(C)S(=O)(=O)c1ccccc1` belongs “inactive”; to `CC(C)c1c(C(=O)Nc2ccccc2)c(-c2ccccc2)c(-c2ccc(F)cc2)n1CC[C@@H](O)C[C@@H](O)CC(=O)O`, “inactive”; to `COc1cc2c(c3ccccc13)OC(C)(C)C=C2`, “inactive”. For `O=C1O[C@@H](c2ccccc2)[C@@H](c2ccccc2)N2[C@@H](c3ccc(O)cc3)[C@]3(C(=O)Nc4ccccc43)[C@@H](C(=O)Nc3nc4ccccc4s3)[C@H]12`, the cytotoxicity call was “inactive”. The result for `COc1cccc(NC(=O)N(C)C[C@H]2Oc3cc(C#CC4(O)CCCC4)ccc3S(=O)(=O)N([C@H](C)CO)C[C@H]2C)c1` reads “active”. Consider `C[C@H](CO)N1C[C@H](C)[C@@H](CN(C)C(=O)Nc2cccc3ccccc23)Oc2c(NS(=O)(=O)c3cccs3)cccc2C1=O`, for which the cytotoxicity call is “inactive”.

As to `CC(C)c1cn(CC[C@@H]2CC[C@H](N)[C@@H](CO)O2)nn1`, the cytotoxicity call is “inactive”.

Regarding `COc1cccc(NC(=O)N(C)C[C@H]2Oc3cc(Br)ccc3S(=O)(=O)N([C@H](C)CO)C[C@H]2C)c1`, the cytotoxicity call was “inactive”. Turning to `Cc1noc(C)c1NC(=O)N(C)C[C@H]1Oc2c(NS(=O)(=O)c3cn(C)cn3)cccc2C(=O)N([C@H](C)CO)C[C@@H]1C`, the cytotoxicity call was “inactive”. `CC1(C)CCC2(C(=O)O)CCC3(C)C(=CCC4C5(C)CCC(O)C(C)(CO)C5CCC43C)C2C1` (stereo not given): the cytotoxicity call was “inactive”. To `C[C@@H]1CCCCO[C@@H](CN(C)Cc2ccc3c(c2)OCO3)[C@@H](C)CN([C@@H](C)CO)C(=O)c2cc(NC(=O)Nc3cccc4ccccc34)ccc2O1` belongs “inactive”.

With `C[C@H](CO)N1C[C@H](C)[C@H](CN(C)S(C)(=O)=O)Oc2ccc(NC(=O)CCN3CCOCC3)cc2CC1=O`, the cytotoxicity call was “inactive”. The result for `CCOc1ccc(Nc2nc3c(=O)nc[nH]c3n2[C@H]2O[C@@H](CO)[C@@H](O)[C@@H]2O)cc1` reads “inactive”. The result for `O=C(O)c1cc(O)c2c(c1)C(C1c3cc(C(=O)O)cc(O)c3C(=O)c3c(OC4OC(CO)C(O)C(O)C4O)cccc31)c1cccc(OC3OC(CO)C(O)C(O)C3O)c1C2=O` (stereo not given) reads “active”; that for `Cc1ccc(S(=O)(=O)N(C)C[C@@H]2Oc3ccc(NC(=O)CCN4CCOCC4)cc3CC(=O)N([C@@H](C)CO)C[C@H]2C)cc1`, “inactive”; that for `C[C@@H]1CN([C@@H](C)CO)C(=O)c2cc(NC(=O)CCC(F)(F)F)ccc2O[C@@H](C)CCCCO[C@H]1CN(C)C(=O)Nc1cccc2ccccc12`, “inactive”. To `Cc1ccc(C(=O)Nc2ccc(Oc3cc4cnn(C)c4cc3-c3cn[nH]c3)c(F)c2)c(=O)n1-c1ccc(F)cc1` belongs “active”.

As to `O=C(CN1CCOCC1)N[C@H]1CC[C@@H](CCNC(=O)C2CCC2)O[C@@H]1CO`, the cytotoxicity call was “inactive”. To `CO[C@H]1CN(C)C(=O)c2cc(NS(=O)(=O)CC(F)(F)F)ccc2OC[C@@H](C)N(C(=O)c2ccc3c(c2)OCO3)C[C@H]1C` belongs “inactive”; to `CC(C)NC(=O)N(C)C[C@H]1Oc2ccc(NC(=O)Nc3ccc4c(c3)OCO4)cc2CC(=O)N([C@H](C)CO)C[C@H]1C`, “inactive”; to `C[C@H](CO)N1C[C@H](C)[C@H](CN(C)C(=O)C2CCCCC2)OCCCC[C@H](C)Oc2ccc(NC(=O)C3CCCCC3)cc2C1=O`, “inactive”. The result for `N#CCOc1cccc2ccccc12` reads “inactive”; that for `C[C@@H]1CCCCO[C@H](CN(C)Cc2ccc(C(=O)Nc3ccccc3N)cc2)[C@@H](C)CN([C@H](C)CO)C(=O)c2cc(NS(=O)(=O)c3cccs3)ccc2O1`, “inactive”. The result for `COc1ccc(C(=O)Nc2ccc3c(c2)C(=O)N(C)[C@@H]2CC[C@H](CC(=O)NCC4CC4)O[C@@H]2CO3)cc1` reads “active”; that for `COc1ccccc1OCCNCC(O)COc1cccc2[nH]c3ccccc3c12.O=P(O)(O)O` (stereo not given), “active”.

Consider `COc1ccc(NC(=O)Nc2ccc3c(c2)CC(=O)N([C@@H](C)CO)C[C@H](C)[C@H](CN(C)Cc2ccc(-c4ccccc4)cc2)O3)cc1`, for which the cytotoxicity call was “active”. To `COc1ccc(C#Cc2ccc3c(c2)O[C@@H](CN(C)C(=O)c2ccccn2)[C@@H](C)CN([C@@H](C)CO)S3(=O)=O)cc1` belongs “inactive”. The result for `COCC#Cc1cnc2c(c1)C(=O)N([C@H](C)CO)C[C@H](C)[C@H](CN(C)S(=O)(=O)c1ccccc1)O2` reads “inactive”. The result for `CC1(C)OC2CC(=O)OCC23C1CC(=O)C1(C)C3CCC2(C)C(c3ccoc3)OC(=O)C3OC321` (stereo not given) reads “inactive”; that for `C[C@@H]1CN([C@@H](C)CO)C(=O)Cc2cc(NC(=O)Nc3ccccc3)ccc2O[C@@H]1CN(C)Cc1ccc(C(F)(F)F)cc1`, “active”; that for `C[C@@H]1CCCCO[C@H](CN(C)C(=O)Nc2ccc(F)cc2)[C@H](C)CN([C@@H](C)CO)C(=O)c2cc(NS(=O)(=O)c3ccc(F)cc3)ccc2O1`, “inactive”. For `COc1ccc(NC(=O)N(C)C[C@@H]2Oc3ccc(NC(=O)Nc4ccc(C(F)(F)F)cc4)cc3CC(=O)N([C@H](C)CO)C[C@@H]2C)cc1`, the cytotoxicity call is “inactive”.

For the compound `CC(=O)CC(c1ccccc1)c1c(O)c2ccccc2oc1=O` (stereo not given), the cytotoxicity call is “active”. On to `CNc1nc(SCC(N)=O)nc(N2CCOCC2)n1`, for which the cytotoxicity call was “active”. To `C[C@@H]1CN([C@H](C)CO)C(=O)c2c(c3ccccc3n2C)-c2ccccc2CO[C@@H]1CN(C)S(=O)(=O)c1ccc(C(F)(F)F)cc1` belongs “inactive”; to `Cc1noc(C)c1NC(=O)Nc1ccc2c(c1)C(=O)N([C@H](C)CO)C[C@H](C)[C@H](CN(C)Cc1ccc(C(=O)O)cc1)OCCCC[C@@H](C)O2`, “inactive”; to `O=C(C[C@@H]1C[C@H]2c3cc(NC(=O)Nc4ccc(C(F)(F)F)cc4)ccc3O[C@H]2[C@H](CO)O1)NCCc1ccccc1`, “inactive”. For `C[C@H]1CCCCO[C@@H](CN(C)C(=O)Nc2ccc(C(F)(F)F)cc2)[C@@H](C)CN([C@@H](C)CO)C(=O)c2cc(NC(=O)Nc3ccccc3)ccc2O1`, the cytotoxicity call is “inactive”. To `COc1ccc(CN(C)C[C@@H]2OCCCC[C@@H](C)Oc3ccc(NC(=O)CCCCCC(=O)Nc4ccccc4N)cc3C(=O)N([C@H](C)CO)C[C@@H]2C)cc1` belongs “inactive”; to `Cc1noc(C)c1NC(=O)Nc1ccc2c(c1)CC(=O)N([C@H](C)CO)C[C@@H](C)[C@H](CN(C)Cc1ccc(C(F)(F)F)cc1)O2`, “inactive”; to `C[C@H](CO)N1C[C@H](C)[C@@H](CN(C)S(=O)(=O)c2cn(C)cn2)Oc2ccc(NS(=O)(=O)c3cn(C)cn3)cc2C1=O`, “inactive”. The result for `C[C@H](CO)N1C[C@H](C)[C@H](CN(C)S(=O)(=O)c2ccccc2)Oc2ncc(C#Cc3ccccc3)cc2C1=O` reads “inactive”; that for `C[C@@H]1CCCCO[C@H](CN(C)S(=O)(=O)c2cn(C)cn2)[C@@H](C)CN([C@@H](C)CO)C(=O)c2cc(NS(=O)(=O)c3cccs3)ccc2O1`, “inactive”; that for `C=CC1CN2CCC1CC2C(O)c1ccnc2ccc(OC)cc12` (stereo not given), “inactive”. The result for `C[C@H]1CN([C@@H](C)CO)S(=O)(=O)c2ccc(C#CC3(O)CCCC3)cc2O[C@@H]1CN(C)C(=O)Nc1ccccc1` reads “inactive”; that for `C[C@@H]1CN([C@@H](C)CO)C(=O)c2cc(C3=CCCC3)cnc2O[C@H]1CN(C)C(=O)Nc1ccc(C(F)(F)F)cc1`, “inactive”; that for `COc1ccc(S(=O)(=O)Nc2cccc3c2O[C@H](CN(C)C(=O)Nc2c(C)noc2C)[C@H](C)CN([C@H](C)CO)C3=O)cc1`, “inactive”.

As for `O=C(C[C@H]1C=C[C@@H](NC(=O)Cc2ccccn2)[C@H](CO)O1)NCCCN1CCOCC1`, the cytotoxicity call is “inactive”. The result for `O=C(NCCCn1ccnc1)C(=O)NC[C@H]1OCCN1S(=O)(=O)c1ccc(F)cc1` reads “inactive”. The result for `CC1C=CC=CC=CC=CC=CC=CC=CC(OC2OC(C)C(O)C(N)C2O)CC2OC(O)(CC(O)CC(O)C(O)CCC(O)CC(O)CC(=O)OC(C)C(C)C1O)CC(O)C2C(=O)O` (stereo not given) reads “inactive”; that for `CC(=O)Oc1cc(OC(C)=O)c2c(c1)O[C@H](c1ccc(OC(C)=O)c(OC(C)=O)c1)[C@H](OC(C)=O)C2`, “inactive”; that for `C[C@@H]1CN([C@H](C)CO)C(=O)c2cc(NS(=O)(=O)c3ccc(F)cc3)ccc2O[C@@H]1CN(C)S(C)(=O)=O`, “inactive”. The result for `C[C@@H]1CCCCO[C@@H](CN(C)C(=O)C2CCCCC2)[C@H](C)CN([C@@H](C)CO)C(=O)c2cc(NC(=O)NC3CCCCC3)ccc2O1` reads “inactive”; that for `COc1ccc(cc1)CN1C[C@]2(CCN(CC2)Cc2ccccc2OC)c2c([nH]c3cc(ccc23)OC)[C@@H]1CO`, “inactive”; that for `C[C@H](CO)N1C[C@H](C)[C@@H](CN(C)C(=O)NC2CCCCC2)OCCCC[C@H](C)Oc2ccc(NC(=O)Nc3ccccc3)cc2C1=O`, “inactive”.

As to `O=C(C[C@H]1CC[C@H]2[C@@H](COC[C@@H](O)CN2S(=O)(=O)c2ccccc2)O1)NCc1ccc2c(c1)OCO2`, the cytotoxicity call is “inactive”.
